A selection: hits, their analogues and other compounds. The true share with any hit is near 3.8%.
HSF1 activator = increases HSF-1 driven luciferase reporter signal; NIH3T3-HGL HSF-1 luciferase reporter, MG132, 8 h; 100% = twice DMSO control signal; activation, % at 9 µM; 1.7% of 300,000 active;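 active means mean replicate activation of at least 50% with a set share of replicates each reaching 50%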
HSF1 inhib = HSF1 inhibition | NIH3T3-HGL HSE-luciferase, MG132-induced, luminescence 8 h; active compounds read low | activity change, negative = inhibition, % at 7.5 µM (by protocol) | 0.77% of 300,000 active | AID 2098;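 active means more than half of replicate wells show activity change below -50%, luminescence cut by over half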;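 further: luciferase reports HSF-1 transcriptional activity via heat shock element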
p-CIP stab down = p/CIP protein destabilization; Q05BA5; F442A p/CIP-EGFP cells, EGFP fluorescence, 16 h; 0.01% of 290,000 active; decrease of EGFP signal, % at 10 µM;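 active means EGFP signal decrease of at least 30% at 10 µM or well 3 SD below plate mean, unless failing retest; inactive means the rest, including hits failing retest or dose response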
Target sequence (Q05BA5 1-1403): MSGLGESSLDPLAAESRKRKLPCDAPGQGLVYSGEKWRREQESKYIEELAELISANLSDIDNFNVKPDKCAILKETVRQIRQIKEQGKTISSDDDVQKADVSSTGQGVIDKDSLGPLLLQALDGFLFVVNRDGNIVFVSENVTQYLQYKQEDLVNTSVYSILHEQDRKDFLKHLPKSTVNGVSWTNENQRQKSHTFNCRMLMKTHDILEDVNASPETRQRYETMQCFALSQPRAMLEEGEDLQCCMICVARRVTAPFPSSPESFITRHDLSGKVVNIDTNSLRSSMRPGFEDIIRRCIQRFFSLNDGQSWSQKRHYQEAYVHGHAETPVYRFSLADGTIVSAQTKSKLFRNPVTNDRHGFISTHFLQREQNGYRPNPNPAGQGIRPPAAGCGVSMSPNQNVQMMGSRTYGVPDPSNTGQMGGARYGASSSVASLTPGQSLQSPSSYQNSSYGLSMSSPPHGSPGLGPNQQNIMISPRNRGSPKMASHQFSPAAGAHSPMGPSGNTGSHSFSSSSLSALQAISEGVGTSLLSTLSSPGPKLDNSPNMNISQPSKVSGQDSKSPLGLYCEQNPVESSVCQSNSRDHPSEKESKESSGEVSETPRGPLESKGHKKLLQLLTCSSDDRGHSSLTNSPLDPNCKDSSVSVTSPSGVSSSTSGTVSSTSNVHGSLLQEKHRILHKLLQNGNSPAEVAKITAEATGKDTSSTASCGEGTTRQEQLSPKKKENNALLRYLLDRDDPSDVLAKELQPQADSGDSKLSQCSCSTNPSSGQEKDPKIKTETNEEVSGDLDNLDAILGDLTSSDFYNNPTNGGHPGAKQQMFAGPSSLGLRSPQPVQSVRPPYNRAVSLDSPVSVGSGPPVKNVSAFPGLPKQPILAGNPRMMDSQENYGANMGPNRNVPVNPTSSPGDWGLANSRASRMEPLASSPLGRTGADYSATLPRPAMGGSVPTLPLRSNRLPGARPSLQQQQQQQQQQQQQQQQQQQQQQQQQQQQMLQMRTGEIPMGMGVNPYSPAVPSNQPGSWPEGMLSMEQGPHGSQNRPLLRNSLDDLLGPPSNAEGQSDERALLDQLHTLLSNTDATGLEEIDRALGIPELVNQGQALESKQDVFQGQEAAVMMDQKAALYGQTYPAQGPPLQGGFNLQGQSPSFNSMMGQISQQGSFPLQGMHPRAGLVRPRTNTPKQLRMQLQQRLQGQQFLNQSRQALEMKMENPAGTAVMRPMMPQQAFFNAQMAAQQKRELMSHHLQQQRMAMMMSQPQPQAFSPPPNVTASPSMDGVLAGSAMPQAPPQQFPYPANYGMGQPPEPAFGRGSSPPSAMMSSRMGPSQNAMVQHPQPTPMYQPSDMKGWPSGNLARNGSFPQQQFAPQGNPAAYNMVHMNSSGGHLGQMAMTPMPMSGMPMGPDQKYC
NALP1 yeast inh = blocks the NALP1 inflammasome reconstituted in yeast. S. cerevisiae NALP1/ASC/caspase-1 growth, X-gal OD620, 72 h. inhibition, % at 10 µM. 0.61% of 280,000 active; in the data active means inhibition mostly above about 24%, no sharp cut-off; inactive means mostly below about 32%
Hsp70 act = transcriptional activators of Hsp70 | activation, % at 10 µM | HeLa Hsp70 promoter luciferase reporter, luminescence; scaled: vehicle 0, proteasome-inhibitor control 100% | 0.04% of 200,000 active | AID 1203;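 active means activation above the mean across all tested compounds plus 3 SD, cutoff set per campaign, cut at about 5.5% in these data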
HSP90 refold inh = inhibitors of HSP90 luciferase refolding in rabbit reticulocyte lysate; luciferase refolding luminescence, 3 h; inhibition, % at 5.6 µM; 0.91% of 290,000 active; AID 1789;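 active means inhibition above the screen-wide mean plus 3 SD, computed separately per campaign, cut at about 16% in these data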;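 further: inhibitors lower the luminescence because luciferase stays unfolded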
A number is an active result.

`O=C(NCc1ccco1)C1CCN(C(=O)c2ccc(Cl)cc2Cl)CC1` gave HSF1 activator inactive, HSF1 inhib inactive, p-CIP stab down inactive, NALP1 yeast inh inactive and HSP90 refold inh inactive.
CCC(C)c1ccc(N(C(=O)c2ccco2)C(C(=O)NC2CCCC2)c2cccnc2)cc1 (configuration not stated) was read as HSF1 activator inactive, HSF1 inhib inactive, p-CIP stab down inactive, NALP1 yeast inh inactive and HSP90 refold inh inactive.
CCN1CCN(C(=O)CN(c2cc(OC)ccc2OC)S(C)(=O)=O)CC1 was read as HSF1 activator inactive, HSF1 inhib inactive, p-CIP stab down inactive, NALP1 yeast inh inactive, Hsp70 act inactive and HSP90 refold inh inactive.
Screening CCC1(c2ccc(F)cc2)NC(=O)N(CC(=O)NCc2ccc(C)cc2)C1=O (configuration not stated) returned HSF1 activator inactive, HSF1 inhib inactive, p-CIP stab down inactive, NALP1 yeast inh inactive and HSP90 refold inh inactive.
CN(/C(=N\S(=O)(=O)c1ccccc1)C(F)(F)F)c1ccccc1 was read as HSF1 activator inactive, HSF1 inhib -56, p-CIP stab down inactive, NALP1 yeast inh inactive, Hsp70 act inactive and HSP90 refold inh inactive.
`CCN(CC)S(=O)(=O)c1cc([N+](=O)[O-])ccc1NNC(=O)Nc1ccccc1OC` gave HSF1 activator 71, HSF1 inhib inactive, p-CIP stab down inactive, NALP1 yeast inh inactive, Hsp70 act inactive and HSP90 refold inh inactive.
For COc1ccc(CCNC(=O)/C=C/c2ccco2)cc1 the results were HSF1 activator inactive, HSF1 inhib inactive, p-CIP stab down inactive, NALP1 yeast inh inactive and HSP90 refold inh inactive.
Screening Cc1ccc(NC(=O)Cn2nnc(C(=O)Nc3ccc(F)c(Cl)c3)c2N)cc1 returned HSF1 activator inactive, HSF1 inhib inactive, p-CIP stab down inactive, NALP1 yeast inh 37 and HSP90 refold inh inactive.
CC(C)c1nnc(NC(=O)CCS(=O)(=O)Cc2ccccc2)s1 was read as HSF1 activator inactive, HSF1 inhib inactive, p-CIP stab down inactive, NALP1 yeast inh inactive and HSP90 refold inh inactive.
For O=C(O)/C=C/C(=O)NCc1ccccn1 the results were HSF1 activator inactive, HSF1 inhib inactive, p-CIP stab down inactive, NALP1 yeast inh inactive, Hsp70 act inactive and HSP90 refold inh inactive.
`Cc1ccc(SCc2[nH]nc3c2C(c2ccc(C)o2)C(C#N)=C(N)O3)cc1` (configuration not stated) gave HSF1 activator inactive, HSF1 inhib -66.2, p-CIP stab down inactive, NALP1 yeast inh inactive, Hsp70 act inactive and HSP90 refold inh inactive.
For CCCn1c(SCc2nc3sc(C)c(C)c3c(=O)[nH]2)nc2ccccc2c1=O the results were HSF1 activator 114, HSF1 inhib inactive, p-CIP stab down inactive, NALP1 yeast inh inactive, Hsp70 act inactive and HSP90 refold inh inactive.
`O=C1/C(=C/c2ccco2)SC(=S)N1CCC(=O)N1CCCCC1CCO` (configuration not stated) gave HSF1 activator 54.8, HSF1 inhib inactive, p-CIP stab down inactive, NALP1 yeast inh inactive and HSP90 refold inh inactive.
For CCOC(=O)c1c(CSCc2ccccc2)oc2ccc(O)c(CN(C)C)c12 the results were HSF1 activator inactive, HSF1 inhib -79, p-CIP stab down inactive, NALP1 yeast inh inactive and HSP90 refold inh inactive.
COc1ccc(C)cc1NC(=O)CSc1nnc(-c2cc(C)[nH]n2)n1N was read as HSF1 activator inactive, HSF1 inhib inactive, p-CIP stab down inactive, NALP1 yeast inh inactive and HSP90 refold inh inactive.
For CCn1nc(C)cc1C(=O)N1CCCC(N2CCN(Cc3ccc4c(c3)OCO4)CC2)C1 (configuration not stated) the results were HSF1 activator inactive, HSF1 inhib inactive, p-CIP stab down inactive, NALP1 yeast inh inactive and HSP90 refold inh inactive.
For Cc1ccc(-c2nc3c(c(=O)[nH]c(=O)n3Cc3ccccc3)n2Cc2ccccc2)o1 the results were HSF1 activator 62, HSF1 inhib inactive, p-CIP stab down inactive, NALP1 yeast inh inactive, Hsp70 act inactive and HSP90 refold inh inactive.
`Cc1cc(C)n(-c2ccc(NC(=O)C3CCCCN3C(=O)c3ccoc3C)cc2)n1` (configuration not stated) gave HSF1 activator inactive, HSF1 inhib -70, p-CIP stab down inactive, NALP1 yeast inh inactive and HSP90 refold inh inactive.
`CC(=O)c1ccc(NC(=O)C2CCN(S(=O)(=O)c3cccc4cccnc34)CC2)cc1` gave HSF1 activator inactive, HSF1 inhib -62, p-CIP stab down inactive, NALP1 yeast inh inactive, Hsp70 act inactive and HSP90 refold inh inactive.
Screening CC(C)(C)c1nc(SCC(=O)Nc2ccc3c(c2)OCCO3)c2ccccc2n1 returned HSF1 activator inactive, HSF1 inhib inactive, p-CIP stab down inactive, NALP1 yeast inh inactive, Hsp70 act inactive and HSP90 refold inh inactive.
`COC(=O)c1cc(S(=O)(=O)NCC2CCN(Cc3cccc(F)c3)CC2)c[nH]1` gave HSF1 activator inactive, HSF1 inhib inactive, p-CIP stab down inactive, NALP1 yeast inh inactive and HSP90 refold inh inactive.
O=C(CC1C=Cc2ccccc2N1C(=O)c1ccccc1)c1ccccc1 (configuration not stated) was read as HSF1 activator 71, HSF1 inhib inactive, p-CIP stab down inactive, NALP1 yeast inh inactive and HSP90 refold inh inactive.
`COC(=O)c1ccccc1NC(=O)C/C(C)=N/NC(=O)CC#N` gave HSF1 activator inactive, HSF1 inhib inactive, p-CIP stab down inactive, NALP1 yeast inh 34, Hsp70 act inactive and HSP90 refold inh inactive.
For CCCCOc1ccc(C(=S)N2CCC(C(N)=O)CC2)cc1 the results were HSF1 activator inactive, HSF1 inhib inactive, p-CIP stab down inactive, NALP1 yeast inh inactive, Hsp70 act inactive and HSP90 refold inh inactive.
For COCCn1c(C)cc(C(=O)COC(=O)c2ccc(Cl)c(S(N)(=O)=O)c2)c1C the results were HSF1 activator inactive and HSF1 inhib -60.5.
For CCOc1ccc2c(=O)c(Oc3ccccc3OCC)coc2c1 the results were HSF1 activator inactive, HSF1 inhib inactive, p-CIP stab down inactive, NALP1 yeast inh 44, Hsp70 act inactive and HSP90 refold inh inactive.
Screening O=C(O)C1CC=CCC1C(=O)N1CCN(c2nc(-c3ccccc3)c3ccccc3n2)CC1 (configuration not stated) returned HSF1 activator inactive, HSF1 inhib inactive, p-CIP stab down inactive, NALP1 yeast inh inactive, Hsp70 act inactive and HSP90 refold inh inactive.
Screening CCOC(=O)c1c(NC(=O)CSc2nc3cc(Cl)ccc3c(=O)n2Cc2ccco2)sc(C(=O)N(C)C)c1C returned HSF1 activator 146, HSF1 inhib inactive, p-CIP stab down inactive, NALP1 yeast inh inactive, Hsp70 act inactive and HSP90 refold inh inactive.
`COc1ccc(-c2nc3scc(-c4ccccc4)n3n2)cc1` gave HSF1 activator 121, HSF1 inhib inactive, p-CIP stab down inactive, NALP1 yeast inh inactive, Hsp70 act inactive and HSP90 refold inh inactive.
`CC(=O)N1CCn2c3ccc(C)cc3c3cccc1c32` gave HSF1 activator 65, HSF1 inhib inactive, p-CIP stab down inactive, NALP1 yeast inh inactive, Hsp70 act inactive and HSP90 refold inh inactive.
`C=CCn1c(-c2cccc3ccccc23)n[nH]c1=S` gave HSF1 activator inactive, HSF1 inhib -73, p-CIP stab down inactive, NALP1 yeast inh inactive, Hsp70 act inactive and HSP90 refold inh inactive.
For CC1CCN(Cc2cc(=O)oc3ccc4ccccc4c23)CC1 the results were HSF1 activator inactive, HSF1 inhib inactive, p-CIP stab down inactive, NALP1 yeast inh inactive and HSP90 refold inh inactive.

Source: PubChem BioAssay (several laboratories)
